# Sampled rows, rich in hits. Any-hit rate of the full collection: about 12%.
# Sfp inh – qHTS Assay for Inhibitors of Bacillus subtilis Sfp phosphopantetheinyl transferase (PPTase). Potency, µM, for inactives: largest response in the series, negative = inhibition, actives largely listed as inhibitors. 4'-phosphopantetheinyl transferase ffp (Bacillus subtilis), Q9F4F7. 310,000 tested, 3.5% active. AID 1490, 2009. Biochemical Sfp PPTase activity, qHTS;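 note: the enzyme is Sfp with the accession as filed and its product quenches rhodamine fluorescence; 0% = enzyme reaction without inhibitor and -100% = no enzyme wells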
#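 Buffer: 50 mM Hepes-Na pH 7.6, 10 mM MgCl2, 0.01% Nonidet P-40, 0.01% BSA. Enzyme 15 nM, pre-exposed to compound 15 min; substrates then added and fluorescence change tracked over 30 min.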
# BAZ2B block – qHTS Assay for Inhibitors of BAZ2B | AlphaScreen BAZ2B-H3K14Ac peptide displacement | Potency, µM (series often up to 114 µM), inactives show at the top dose activity change, negative = inhibition, most hits filed as inhibitors | 360,000 tested, 4.4% active | AID 504333, 2011; note: % is set by controls: 0 for no effect and ±100 for the full control effect; nearly all actives have a fitted effect of over 60% in size
#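 Complex of BAZ2B and biotin-H3K14Ac (50 nM apiece) forms over 30 min at RT, then faces library compounds up to 110 uM for another 30 min; AlphaScreen beads added, 20 min dark incubation, luminescence read.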
# JMJD2A Tudor inh – qHTS Assay for Inhibitors of JMJD2A-Tudor Domain; Potency, µM (series often up to 114 µM), without a hit: at the highest dose activity change, negative = inhibition, actives largely listed as inhibitors; AID 504339, 2011; Lysine-specific demethylase 4A (Homo sapiens), O75164; 390,000 tested, 4.4% active; AlphaScreen JMJD2A-Tudor / H3K4me3 peptide binding; note: % is set by controls: 0 for no effect and ±100 for the full control effect; nearly all actives have a fitted effect of over 50% in size
# G9a block – qHTS Assay for Inhibitors of Histone Lysine Methyltransferase G9a. Histone-lysine N-methyltransferase EHMT2 (Homo sapiens), Q96KQ7. G9a H3K9 monomethylation, AlphaScreen, 2 h. Potency, µM (series often up to 102 µM), without a hit: at the highest dose activity, negative = inhibition, most hits filed as inhibitors. 350,000 tested, 8.8% active. AID 504332, 2011; note: % is set by controls: 0 for no effect and ±100 for the full control effect; nearly all actives have a fitted effect of over 75% in size
# Target sequence (Q96KQ7 913-1193 limits assumed): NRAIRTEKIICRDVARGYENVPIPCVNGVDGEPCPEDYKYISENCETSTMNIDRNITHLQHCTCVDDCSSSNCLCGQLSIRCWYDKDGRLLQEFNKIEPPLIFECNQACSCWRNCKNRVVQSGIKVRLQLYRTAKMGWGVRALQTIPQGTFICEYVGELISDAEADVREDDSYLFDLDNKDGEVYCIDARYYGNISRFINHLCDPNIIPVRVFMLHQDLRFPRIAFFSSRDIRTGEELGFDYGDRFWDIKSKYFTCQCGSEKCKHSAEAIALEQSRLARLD
#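 Enzyme 20 nM + cpd, 15 min RT; add b-H3K9 pep 500 nM / SAM 20 uM; 2 h RT; anti-H3K9me1 Ab 0.5 ug/mL + SA donor / anti-rabbit acceptor beads 20 ug/mL each, 10 min; AlphaScreen read.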
# HP1b binding inh – HTS for Inhibitors of HP1-beta Chromodomain Interactions with Methylated Histone Tails; 390,000 tested, 0.56% active; AlphaScreen HP1-beta / biotin-H3K9me3 peptide binding; Chromobox protein homolog 1 (Homo sapiens), P83916; AID 540317, 2011; Potency, µM (doses to about 114 µM), for inactives: top-dose activity change, negative = inhibition, hits mostly inhibitors; note: nearly all actives have a fitted effect of over 70% in size
# Target sequence (P83916 whole entry, looked up): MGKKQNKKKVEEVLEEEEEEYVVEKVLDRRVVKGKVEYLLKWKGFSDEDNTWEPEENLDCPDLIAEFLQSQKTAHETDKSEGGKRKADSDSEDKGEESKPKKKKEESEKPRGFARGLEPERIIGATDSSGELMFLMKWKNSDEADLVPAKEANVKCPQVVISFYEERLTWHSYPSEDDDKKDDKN
#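 Compound inhibition of the preformed complex between 50 nM HP1-beta and 50 nM biotinylated H3K9me3 peptide was read by AlphaScreen. Buffer was PBS pH 7.4 with 0.01% Tween-20. Incubations ran 30 min at room temperature, with 10 ug/mL donor/acceptor beads.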
# L3MBTL1 block – qHTS Assay for the Inhibitors of L3MBTL1. Lethal(3)malignant brain tumor-like protein 1 (Homo sapiens), Q9Y468. AlphaScreen L3MBTL1–H3K9me1 peptide binding. Potency, µM (doses to about 57.1 µM), without a hit: at the top dose activity, negative = inhibition, most hits filed as inhibitors. 230,000 tested, 0.66% active; note: % is set by controls: 0 for no effect and ±100 for the full control effect; nearly all actives have a fitted effect of over 60% in size
#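 L3MBTL1 (50 nM) pre-complexed 30 min with biotinylated H3(1-15)K9me1 peptide (75 nM), then compounds added for 30 min at room temperature; AlphaScreen streptavidin donor/nickel chelate acceptor beads (10 ug/mL final) read after 30 min dark incubation.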
# An asterisk follows results filed as active; ? = inconclusive; · = no result shown; [ ] = remark or other dose. Calls come from the whole dose curve; as a rule, active = well fitted curve in the direction sought with a large enough effect; inconclusive = small, poorly fitted or top-dose-only effect, or another doubt; inactive = no such curve, though single readings can be large; an effect the other way counts as inactive or inconclusive. Potency is the fitted concentration of half-maximal effect.
SMILES,Sfp inh,BAZ2B block,JMJD2A Tudor inh,G9a block,HP1b binding inh,L3MBTL1 block
Cc1c(N=Nc2ccc(O)cc2)c(=O)n(-c2ccccc2)n1C,13.1%,?,-21.8%,-0.5%,13.8%,?
CCOC(=O)Cn1c(=O)n(C2CCCCC2)c2nc(-c3c(F)cccc3Cl)nc(C(N)=O)c21,·,-30.0%,?,10.5%[59 µM],13.5%[57 µM],·
O=C1NC(=S)N/C1=C\c1cccc([N+](=O)[O-])c1,56.2µM*,-3.4%,1.0%,50.1µM*,16.1%,·
Cc1nn(C)c(Oc2cccc(C(F)(F)F)c2)c1C#N,6.6%,-0.2%,2.1%,9.2%,46.9%,4.9%
O=C(Cc1n[nH]c(=O)c2ccccc12)NC(c1ccccc1)c1ccccc1,-11.3%,-11.5%,-8.8%,13.6%[59 µM],63.5%,·
C[N+]1(CC(O)COCC2COc3ccccc3O2)CCOCC1 (stereo unspecified),6.7%,-18.8%,-10.6%,35.5µM*,21.6%,·
CC1CCN(S(=O)(=O)c2ccc(NC(=O)CN3CCN(C)CC3)cc2)CC1,-9.5%,?,3.16µM*,11.2µM*,?,4.8%
COC(=O)C1=C(C)N=c2s/c(=C3\C(=O)Nc4ccccc43)c(=O)n2C1c1ccccc1 (stereo unspecified),1.4%,7.94µM*,·,7.94µM*,·,?
O=C(NC(=S)Nc1ccc2c(c1)OCCO2)c1ccccc1F,-11.2%,-34.2%,-26.9%,31.6µM*,28.1%,1.5%
COc1cccc(NC(=O)CCN2CCN(c3ccccc3F)CC2)c1,11.2%,1.5%,-25.9%,10.0%[59 µM],28.1%,·
COc1cc(Nc2cc(C)nc3ncnn23)cc(OC)c1OC,3.9%,7.8%,-7.0%,44.7µM*,67.9%,1.0%
O=[N+]([O-])c1ccccc1OCC(O)CN1CCN(CC(O)COc2ccccc2[N+](=O)[O-])CC1 (stereo unspecified),11.8%,4.8%,-12.0%,·,18.1%,41.1%
COc1cccc(C2c3c(ncn(CCCN4CCOCC4)c3=N)Oc3ccc4ccccc4c32)c1 (stereo unspecified),·,·,28.2µM*,·,·,·
O=[N+]([O-])c1ccc(N/N=C/c2ccccc2O)cc1,-9.4%,-2.6%,-7.0%,21.0%,12.0%,·
COc1ccc(N2CC(C(=O)Nc3nnc(SCC(=O)NC4CCCC4)s3)CC2=O)cc1 (stereo unspecified),?,-12.6%,?,31.6µM*,15.2%,·
Cc1ccc(C)c(-n2c3nc(=O)[nH]c(=O)c-3cc3cc([N+](=O)[O-])ccc32)c1,50.1µM*,-27.7%,?,10µM*,-19.6%,?
CCOC(=O)c1c(/N=C/c2cccc([N+](=O)[O-])c2O)sc(C)c1C,39.8µM*,44.7µM*,50.1µM*,7.08µM*,44.7µM*,-17.2%
CCOC(=O)C1=C(C)N=c2s/c(=C3/C(=O)Nc4ccccc43)c(=O)n2C1c1ccc(C)cc1 (stereo unspecified),24.2%,?,?,?,11.9%,-27.6%
O=C(c1ccco1)N1CCN(S(=O)(=O)c2ccc(Oc3ccccc3)cc2)CC1,5.2%,-30.3%,-34.0%,35.5µM*,-3.9%,-8.3%
COc1ccccc1OCC(=O)Nc1sc2c(c1C(N)=O)CCC2,·,·,?,·,10.7%,?
Fc1cccc(Cl)c1/C=N/n1c(-c2cccnc2)n[nH]c1=S,11.9%,?,3.16µM*,?,2.7%,·
Nc1nc(CN2CCN(c3ccccc3F)CC2)nc(N2CCCc3ccccc32)n1,14.2%,50.1µM*,?,?,2.9%,-4.4%
Cc1ccc(/C=N/Nc2cccc3cccnc23)c(O)c1,44.7µM*,-0.3%,?,17.8µM*,18.9%,-4.7%
CCCCCCCCCCCC,5.0%,·,·,·,·,·
COc1ccc(/C=C2\SC(=S)NC2=O)cc1OS(=O)(=O)c1ccc(NC(C)=O)cc1,-11.4%,-38.2%,-34.7%,?,-13.9%,·
SMILES,Sfp inh,BAZ2B block,JMJD2A Tudor inh,G9a block,HP1b binding inh,L3MBTL1 block
CC(NC(=O)CN1CCc2ccccc21)c1ccccc1 (stereo unspecified),17.4%,-25.0%,-28.8%,25.1µM*,6.0%,2.4%
Cc1ccc(NC(=O)/C=C\C(=O)N(c2ccc(C(C)C)cc2)C(C(=O)NCc2ccco2)c2ccc(F)cc2)cc1 (stereo unspecified),·,-15.2%,-30.9%,-38.5%[59 µM],-8.6%,·
Cc1cc(=O)[nH]c(N/N=C/c2c[nH]c3ccccc23)n1,28.2µM*,18.7%,-13.3%,?,13.0%,-4.1%
COc1cc(NC(=O)c2noc3c2CCc2ccccc2-3)cc(OC)c1OC,·,-17.0%,-31.7%,-7.2%[59 µM],50.9%,·
Cc1ccccc1NC(=O)CSc1nnc2ccc(-c3ccccn3)nn12,·,6.6%,-8.2%,-34.8%,47.2%,5.9%
CCn1nc(NS(=O)(=O)c2ccc(C)cc2)c2cc3ccccc3nc21,6.2%,-0.7%,-14.5%,·,46.4%,·
Cc1cccc(OCC(=O)N(Cc2sccc2C)C2CCS(=O)(=O)C2)c1 (stereo unspecified),·,-2.0%,-17.0%,3.6%[59 µM],-2.7%,·
CN(C)CCOCCOc1ccccc1-c1ccccc1,79.4µM*,20µM*,2.82µM*,-33.8%[0.501 µM],?,-4.5%
O=C(NCC1CCCO1)c1ccc2c(=O)n(CC3CCCO3)c(=S)[nH]c2c1 (stereo unspecified),-1.7%,?,7.94µM*,?,28.7%,·
CN(C)Cc1ccccc1-c1nc(N(C)Cc2ccco2)c2ccccc2n1,-11.3%,·,·,·,·,·
Cc1cc(Nc2ccc(N3CCC(C)CC3)cc2)n2ncnc2n1,-4.9%,56.2µM*,?,-49.9%[12.7 µM],1.5%,1.1%[11.4 µM]
CCOC(=O)C(CS)NCCN[C@@H](CS)C(=O)OCC (stereo partly specified),1.58µM*,·,·,?,·,·
Cc1cccc(NC2=NCC(=O)N2Cc2ccccc2)c1,7.6%,-7.1%,-20.4%,?,62.4%,-6.2%
CCc1ccc(NC(=O)c2noc3c2CCCCC3)cc1,17.0%,7.8%,7.5%,17.6%[59 µM],30.5%,0.8%
O=Nc1c(O)ccc2cc(S(=O)(=O)O)ccc12,·,·,2.82µM*,·,9.0%,·
O=C(Cn1nnc(-c2ccccc2F)n1)OCC(=O)c1ccccc1,-29.4%,36.2%,-6.5%,?,13.4%,-8.1%
Cc1ccc(S(=O)(=O)CNC(=S)c2cccc(Cl)c2)cc1,13.8%,-36.5%,-14.9%[57.1 µM],?,-15.3%,4.9%
CCCCc1nnc2c(N(C)S(=O)(=O)c3ccccc3)nc3ccccc3n12,7.7%,-6.9%,-7.2%,70.8µM*,9.4%,-0.5%
CC(=O)c1c(C)oc2c1cc(O)c1ccccc12,0.2%,-8.8%,-8.9%,11.3%,21.6%,·

# Screening data deposited in PubChem BioAssay by National Center for Advancing Translational Sciences (NCATS).
